Calls of active or inactive are those of the source. How the source made its calls: active means hit-call score of the fitted dose curve at least 0.9, where 1 is the maximum; inactive means score below 0.9.
What was measured:
Details in all cases: mRNA level, 48 h; actives raise or lower the signal
[1] = read-out: Cytochrome P450 (CYP24A1), CYP24A1 (gene 1591); test: LTEA_HepaRG_CYP24A1: Life Technologies and Expression Analysis (LTEA) Assay for Cytochrome P450 (CYP24A1) using HepaRG (AID 2283478)
Procedure, shortened: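 HepaRG cells plated 48 h, then exposed in duplicate in serum-free induction medium for 48 h to 8-point half-log series from 100 uM in 0.5% DMSO. CYP24A1 mRNA by Fluidigm qRT-PCR, normalized to ACTB, GAPDH, POLR2A; bidirectional fit versus DMSO.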

[2] = read-out: Cytochrome P450 (CYP1A2), CYP1A2 (gene 1544); test: LTEA_HepaRG_CYP1A2: Life Technologies and Expression Analysis (LTEA) Assay for Cytochrome P450 (CYP1A2) using HepaRG (AID 2283479)
Procedure, shortened: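 Differentiated human HepaRG cells in serum-free induction medium exposed 48 hours in duplicate to 8 half-log concentrations from 100 uM, 0.5% DMSO. CYP1A2 mRNA quantified by qRT-PCR, normalized to ACTB, GAPDH and POLR2A; bidirectional fitting versus DMSO.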

[3] = read-out: cysteine-aspartic acid protease (CASP8), CASP8 (gene 841); test: LTEA_HepaRG_CASP8: Life Technologies and Expression Analysis (LTEA) Assay for cysteine-aspartic acid protease (CASP8) using HepaRG (AID 2283480)
Procedure, shortened: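 qRT-PCR readout of CASP8 mRNA, normalized to three housekeeping genes, after 48 h chemical exposure of HepaRG cells; 8-point half-log series, top 100 uM, 0.5% DMSO vehicle. Bidirectional curve fitting against DMSO baseline.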

[4] = read-out: Cytochrome P450 (CYP2B6), CYP2B6 (gene 1555); test: LTEA_HepaRG_CYP2B6: Life Technologies and Expression Analysis (LTEA) Assay for Cytochrome P450 (CYP2B6) using HepaRG (AID 2283481)
Procedure, shortened: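 Differentiated human HepaRG cells in serum-free induction medium, dosed in duplicate for 48 h over 8 half-log concentrations topping at 100 uM (0.5% DMSO). CYP2B6 mRNA measured by TaqMan qRT-PCR, normalized to ACTB, GAPDH, POLR2A; bidirectional fit versus DMSO.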

[5] = read-out: Cytochrome P450 2C19 (Homo sapiens) (UniProt P33261); test: LTEA_HepaRG_CYP2C19: Life Technologies and Expression Analysis (LTEA) Assay for CYP2C19 using HepaRG (AID 2283482)
Procedure, shortened: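 Differentiated HepaRG cells in serum-free induction medium exposed 48 h in duplicate, 8 concentrations from 100 uM by half-log steps in 0.5% DMSO. CYP2C19 mRNA measured by TaqMan qRT-PCR, normalized to ACTB, GAPDH, POLR2A. Bidirectional fit versus DMSO.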

CYP2C8 (gene 1558) = test: LTEA_HepaRG_CYP2C8: Life Technologies and Expression Analysis (LTEA) Assay for CYP2C8 using HepaRG (AID 2283483)
Procedure, shortened: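 HepaRG (human liver line), 48 h chemical exposure, 8-pt half-log series from 100 uM, 0.5% DMSO vehicle. Readout: CYP2C8 transcript by qRT-PCR, housekeeping-normalized. Bidirectional fit vs DMSO baseline.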

CYP2C9 (gene 1559) = test: LTEA_HepaRG_CYP2C9: Life Technologies and Expression Analysis (LTEA) Assay for CYP2C9 using HepaRG (AID 2283484)
Procedure, shortened: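 HepaRG, 48 h dosing, 8-pt half-log series, top 100 uM, 0.5% DMSO vehicle. Read-out: CYP2C9 transcript by TaqMan qRT-PCR, housekeeping-normalized (ACTB/GAPDH/POLR2A). Gain or loss fitted vs DMSO baseline.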

CYP2E1 (gene 1571) = test: LTEA_HepaRG_CYP2E1: Life Technologies and Expression Analysis (LTEA) Assay for CYP2E1 using HepaRG (AID 2283485)
Procedure, shortened: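 CYP2E1 transcript measured by Fluidigm qRT-PCR against three housekeeping genes in human HepaRG cells treated 48 h (top 100 uM, half-log steps, 0.5% DMSO vehicle). Gain or loss fitted relative to DMSO baseline.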

[6] = read-out: Cytochrome P450 3A4 (Homo sapiens) (UniProt P08684); test: LTEA_HepaRG_CYP3A4: Life Technologies and Expression Analysis (LTEA) Assay for CYP3A4 using HepaRG (AID 2283487)
Procedure, shortened: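 Differentiated HepaRG cells in serum-free induction medium exposed in duplicate for 48 h to 8 half-log concentrations up to 100 uM in 0.5% DMSO. CYP3A4 mRNA measured by qRT-PCR normalized to ACTB, GAPDH and POLR2A; bidirectional fit versus DMSO.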

CYP4A11 (gene 1579) = test: LTEA_HepaRG_CYP4A11: Life Technologies and Expression Analysis (LTEA) Assay for CYP4A11 using HepaRG (AID 2283486)
Procedure, shortened: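 Differentiated HepaRG cells, 48 h after plating, exposed in duplicate for 48 h to 8 half-log concentrations up to 100 uM in 0.5% DMSO in serum-free induction medium. CYP4A11 mRNA measured by TaqMan qRT-PCR, normalized to ACTB, GAPDH and POLR2A.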

Measured: AC50

Sequence of Cytochrome P450 2C19 (Homo sapiens) (P33261 whole entry, looked up): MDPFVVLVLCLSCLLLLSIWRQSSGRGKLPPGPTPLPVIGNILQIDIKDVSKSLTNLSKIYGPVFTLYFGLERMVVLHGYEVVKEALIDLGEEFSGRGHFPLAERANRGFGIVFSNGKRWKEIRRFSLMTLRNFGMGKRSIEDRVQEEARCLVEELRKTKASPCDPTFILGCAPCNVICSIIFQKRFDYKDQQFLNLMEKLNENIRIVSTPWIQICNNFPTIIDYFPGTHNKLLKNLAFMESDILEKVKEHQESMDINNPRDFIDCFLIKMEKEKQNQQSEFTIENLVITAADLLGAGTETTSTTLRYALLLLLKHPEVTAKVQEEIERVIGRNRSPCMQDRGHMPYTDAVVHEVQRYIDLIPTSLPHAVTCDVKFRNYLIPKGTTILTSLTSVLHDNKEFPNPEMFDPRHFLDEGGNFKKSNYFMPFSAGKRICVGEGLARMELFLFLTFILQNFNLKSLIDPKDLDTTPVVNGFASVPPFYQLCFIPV
Sequence of Cytochrome P450 3A4 (Homo sapiens) (P08684 whole entry, looked up): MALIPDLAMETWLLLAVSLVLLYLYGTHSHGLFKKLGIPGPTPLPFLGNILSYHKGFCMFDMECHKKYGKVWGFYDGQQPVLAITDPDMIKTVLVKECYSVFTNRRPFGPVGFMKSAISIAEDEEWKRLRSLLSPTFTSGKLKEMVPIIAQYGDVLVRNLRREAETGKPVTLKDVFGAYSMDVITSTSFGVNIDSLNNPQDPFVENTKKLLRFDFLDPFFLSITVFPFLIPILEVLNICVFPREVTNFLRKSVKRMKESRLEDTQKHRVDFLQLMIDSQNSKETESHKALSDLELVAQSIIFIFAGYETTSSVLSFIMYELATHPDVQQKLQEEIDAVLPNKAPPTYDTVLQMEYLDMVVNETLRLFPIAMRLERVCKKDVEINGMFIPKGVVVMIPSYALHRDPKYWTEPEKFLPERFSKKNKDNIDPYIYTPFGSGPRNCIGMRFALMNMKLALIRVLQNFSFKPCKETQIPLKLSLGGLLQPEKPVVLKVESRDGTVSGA

NCC1(Cc2noc(=O)[nH]2)CCCCC1
inactive: [1] | [2] | [3] | [4] | [5] | CYP2C8 (gene 1558) | CYP2C9 (gene 1559) | CYP2E1 (gene 1571) | [6]

CN1CCCC1=O
active: [2] 31.5 µM
inactive: [1] | [3] | [4] | [5] | CYP2C8 (gene 1558) | CYP2E1 (gene 1571) | CYP4A11 (gene 1579) | [6]

Cc1ccc(N(C)C)cc1
inactive: [1] | [3] | [5] | CYP2C8 (gene 1558) | CYP2C9 (gene 1559) | CYP2E1 (gene 1571) | [6]
active: [2] 23.9 µM | [4] 50 µM

C[C@]12C=CC(=O)C=C1CC[C@@H]1[C@@H]2C(=O)C[C@@]2(C)[C@H]1CC[C@]2(O)C(=O)CO
inactive: [3]

Cc1ccc2ncccc2c1
inactive: [1] | [2] | [3] | [5] | CYP2C8 (gene 1558) | CYP2C9 (gene 1559) | CYP2E1 (gene 1571) | [6]
active: [4] 13.2 µM

O=[N+]([O-])C(CO)(CO)CO
active: [2] 28.6 µM
inactive: [1] | [3] | [4] | [5] | CYP2C8 (gene 1558) | CYP2C9 (gene 1559) | CYP2E1 (gene 1571) | [6]

COc1ccc(S(=O)(=O)N2C(=O)[C@@](c3ccccc3OC)(N3C[C@H](O)C[C@H]3C(=O)N(C)C)c3cc(Cl)ccc32)c(OC)c1
inactive: [1] | [3]
active: [2] 22.2 µM | [4] 28.9 µM | [5] 21.5 µM | CYP2C8 (gene 1558) 23 µM | CYP2C9 (gene 1559) 20.5 µM | CYP2E1 (gene 1571) 33.6 µM | [6] 32.9 µM

COCCOC[C@H](CC1(C(=O)NC2CCC(C(=O)O)CC2)CCCC1)C(=O)Oc1ccc2c(c1)CCC2 (stereo not given in full)
inactive: [1] | [2] | [3] | [4] | [5] | CYP2C8 (gene 1558) | CYP2C9 (gene 1559) | CYP2E1 (gene 1571) | [6]

Cc1ccc(Cl)cc1
inactive: [1] | [2] | [3] | [4] | [5] | CYP2C8 (gene 1558) | CYP2C9 (gene 1559) | CYP2E1 (gene 1571) | [6]

CCOc1ccc2c(c1)C(C)=CC(C)(C)N2
active: [2] 13 µM | [4] 0.551 µM | CYP2E1 (gene 1571) 30 µM | [6] 1.73 µM
inactive: [1] | [3] | CYP2C8 (gene 1558) | CYP2C9 (gene 1559)

CCOC(=O)C(C)(C)Oc1ccc(Cl)cc1
inactive: [1] | [2] | [3] | [4] | CYP2C8 (gene 1558) | CYP2C9 (gene 1559) | CYP2E1 (gene 1571)

COC(=O)c1ccc(O)cc1
inactive: [1] | [2] | [3] | [4] | [5] | CYP2C8 (gene 1558) | CYP2C9 (gene 1559) | CYP2E1 (gene 1571) | [6]

CCCCCCC(=O)OCC
inactive: [1] | [3] | CYP2C8 (gene 1558) | CYP2C9 (gene 1559) | CYP2E1 (gene 1571) | [6]
active: [2] 23 µM | [4] 6.44 µM | [5] 8.96 µM

O=C(O)Cc1ccccc1Nc1c(Cl)cccc1Cl
active: [2] 2.69 µM | [5] 5.86 µM | CYP2E1 (gene 1571) 11.8 µM
inactive: [1] | [3] | CYP2C8 (gene 1558) | CYP2C9 (gene 1559) | CYP4A11 (gene 1579)

Nc1ccc(S(=O)(=O)c2ccc(N)cc2)cc1
inactive: [2] | [3] | CYP2C8 (gene 1558) | CYP2C9 (gene 1559) | CYP4A11 (gene 1579) | [6]
active: [1] 12.7 µM | [4] 32.4 µM | CYP2E1 (gene 1571) 5.9 µM

C=CCOC(=O)c1ccccc1C(=O)OCC=C
inactive: [1] | [2] | [3] | [4] | [5] | CYP2C8 (gene 1558) | CYP2C9 (gene 1559) | CYP2E1 (gene 1571) | [6]

CCCc1cc(=O)[nH]c(=S)[nH]1
active: [2] 23.7 µM
inactive: [1] | [3] | [4] | [5] | CYP2C8 (gene 1558) | CYP2C9 (gene 1559) | CYP2E1 (gene 1571) | [6]

O=c1[nH]cc(F)c(=O)[nH]1
inactive: [1] | [3] | [4] | [5] | CYP2C8 (gene 1558) | CYP2C9 (gene 1559) | [6]
active: [2] 51 µM | CYP2E1 (gene 1571) 51 µM

COc1ccc2c(c1)c(CC(=O)O)c(C)n2C(=O)c1ccc(Cl)cc1
active: CYP2E1 (gene 1571) 21.3 µM
inactive: [1] | [2] | [3] | [4] | [5] | CYP2C8 (gene 1558) | CYP2C9 (gene 1559) | [6]

Nc1nc(N)c2nc(CNc3ccc(C(=O)N[C@@H](CCC(=O)O)C(=O)O)cc3)cnc2n1
inactive: [1] | [3] | [4] | [5] | CYP2C8 (gene 1558) | CYP2C9 (gene 1559) | [6]
active: [2] 0.0998 µM | CYP2E1 (gene 1571) 0.098 µM

Cc1ccc(C(C)C)c(O)c1
inactive: [1] | [2] | [3] | [4] | [5] | CYP2C8 (gene 1558) | CYP2C9 (gene 1559) | CYP2E1 (gene 1571) | [6]

CCCCCC(=O)O
active: [2] 63.7 µM
inactive: [1] | [3] | [4] | [5] | CYP2C8 (gene 1558) | CYP2C9 (gene 1559) | CYP2E1 (gene 1571) | [6]

NS(=O)(=O)c1cc2c(cc1Cl)NCNS2(=O)=O
inactive: [1] | [3] | [4] | [5] | CYP2C8 (gene 1558) | CYP2C9 (gene 1559) | CYP2E1 (gene 1571) | CYP4A11 (gene 1579) | [6]
